The panel holds about 83,000 compounds, 20% with a hit somewhere; the sample as a whole holds those more often.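 The endpoint reported here, percent growth, reads 100 for growth as untreated, 0 for no net growth and -100 for all cells dead.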 Calls of active or inactive are those of the source. How the source made its calls: active means growth percent below 10; inactive means the rest.
What follows are molecules tested on HOP-92 NSCLC (assay: NCI-60 one-dose screen, 48 h (100 = growth as untreated, 0 = no growth, -100 = all killed)). Conditions: 10 µM unless noted.
`O=S(=O)(NCCNc1nccc(-c2c(-c3ccc(F)c(O)c3)nc3occn23)n1)c1ccc(Cl)cc1` was tested, and the growth was 70.4% (inactive).
With `Nc1ncnc2c1N=C(c1ccc(Br)cc1)CC(c1cccc(Nc3ccnc4cc(C(F)(F)F)ccc34)c1)N2` (configuration not stated) the growth was 41.4% (inactive).
`Nc1ncc(-c2ccc3ncnc(Nc4cccc(Cl)c4)c3c2)cn1` was tested, and the growth was 11.8% (inactive).
In the case of `O=C(Nc1ccccc1)Nc1ncnc2c1ncn2-c1ccc(Cl)cc1`, the growth was 97.3% (inactive).

What follows are molecules tested on NCI-H522 lung in the same assay as above. Conditions: 10 µM unless noted.
`C[PH+](c1nc2ccccc2nc1[PH+](C)C(C)(C)C)C(C)(C)C.C[PH+](c1nc2ccccc2nc1[PH+](C)C(C)(C)C)C(C)(C)C.[Au+].[Cl-]` (configuration not stated) was tested, and the growth was -88.7% (active).
In the case of `CN(C)CCNC(=O)c1cc2c3cc(Cl)ccc3[nH]c2c2ncccc12`, the growth was 21.2% (inactive).
In the case of `CNC(=O)c1ccccc1Oc1nc(Nc2cc(OC)c(OC)c(OC)c2)ncc1Br`, the growth was 53.9% (inactive).
`O=C(c1ccccc1)c1ccc(C2CCCCC2)cc1` was tested, and the growth was 88.9% (inactive).
`CCCCCCCC[C@@H]1N[C@@H](C(=O)OC)Cc2c1[nH]c1ccccc21` was tested, and the growth was 86.6% (inactive).
`Cc1cc(N2CCCCC2)cc(C)c1-c1csc(NC(=O)c2ccncc2)n1` was tested, and the growth was 44.1% (inactive).
`Cc1nc2sc(C(=O)Nc3ccc(Br)cc3)c(N)c2cc1C(O)c1ccccc1` (configuration not stated) was tested, and the growth was 60.5% (inactive).
For `CCN(CC)CC(O)COc1c(Br)c(Br)c(Br)c2c1OC(C)(C)C2` (configuration not stated), the growth was 145% (inactive).
`Cc1cccc(CNc2c3ccccc3nc3ccccc23)c1` was tested, and the growth was 52.1% (inactive).
`Fc1cc2c(cc1Cl)N(c1ncnc3ccc(-c4ccc5n[nH]nc5c4)cc13)CC2` was tested, and the growth was 67.3% (inactive).
`CC/C(=C(/c1ccc(Cl)cc1)c1ccc(OCCN(C)C)cc1)c1ccc(Cl)cc1` was tested, and the growth was 70.3% (inactive).
With `Cn1cc(-c2nonc2-c2cn(C)c3ccccc23)c2ccccc21` the growth was -20.5% (active).
`COC12C=C/C(=C(/C(=O)OCc3ccncc3)C(=O)CCCCCCCCC3(OC)C=C/C(=C(/C(=O)OCc4ccncc4)C(=O)CCCCCCCC1)O3)O2` was tested, and the growth was -41% (active).
`COc1cc2ncnc(Nc3ccc(F)c(Cl)c3)c2cc1OCC(=O)N1CCN(c2ccccc2)CC1` was tested, and the growth was 79.9% (inactive).
For `COc1ccc(/C=C(\C#N)n2nnc3cc(Cl)ccc32)cc1`, the growth was -15.7% (active).
`COc1ccc(C(=O)/C=C/c2c(C(F)(F)F)nc3ccccn23)cc1OC` was tested, and the growth was 10.8% (inactive).
With `CCN(C)S(=O)(=O)Nc1cccc(Nc2ncnc3cc(NC(=O)CCl)ccc23)c1Cl` the growth was -70.6% (active).
For `Cc1c2cnccc2c(C)c2c1c1cc(C#N)ccc1n2C`, the growth was -71% (active).
With `CN(C)CC(C)(C)C(=O)/C=C/c1ccccc1` the growth was -81.1% [25 µM] (active).
`O=CN1N=C(c2cccc(Nc3ccnc4cc(Cl)ccc34)c2)CC1c1ccccc1` (configuration not stated) was tested, and the growth was -25.8% (active).
`O=C(Nc1ccc(Oc2cccc(Cl)c2)c(Cl)c1)c1cnccn1` was tested, and the growth was 12.5% (inactive).
With `O=c1[nH]c(Cc2nc3ccccc3s2)nc2cc(Br)ccc12` the growth was 58.7% (inactive).
`C#CCNC(=O)[C@H](CC)[C@H]1CC[C@H](C)[C@H]([C@@H](C)[C@H](O)[C@H](C)C(=O)[C@H](CC)C2O[C@]3(C=CC(=O)[C@]4(CC[C@@](C)([C@H]5CC[C@](O)(CC)[C@H](C)O5)O4)O3)[C@H](C)C[C@@H]2C)O1` (some centres not stated) was tested, and the growth was 32.3% (inactive).
For `O=C(Nc1ccc(Oc2cccc(F)c2)c(Cl)c1)c1cccnc1`, the growth was 36.2% (inactive).
With `CS(=O)(=O)Nc1cc(-c2ccc3ncnc(Nc4ccc5c(cnn5Cc5ccc(F)cc5)c4)c3c2)cnc1Cl` the growth was 43.7% (inactive).
In the case of `COC1=CC(c2ccc[nH]2)=N/C1=C\c1[nH]c(C)c(C)c1CCC(=O)OCc1ccccc1`, the growth was -38.7% (active).
With `CC(C)(C)CC(C)(C)NC(=O)Nc1ncccc1OCc1ccccc1` the growth was 70.7% (inactive).
With `Nc1nc2ccccc2c2c1S(=O)(=O)c1ccc(Cl)cc1C2=O` the growth was -73.5% (active).
`CCOC(=O)C/C(=N\Nc1cc(=O)[nH]c2ccc(Br)cc12)C(=O)OCC` was tested, and the growth was 95.2% (inactive).
For `COc1cc(-c2csc(NC(=O)c3ccc(N4CCOCC4)c(C(F)(F)F)c3)n2)cc(OC)c1OC`, the growth was 14.3% (inactive).
For `Oc1c(Br)cc(Br)c2ccc(Cn3cc(-c4ccc(C(F)(F)F)cc4)nn3)nc12`, the growth was -43.5% (active).
In the case of `C#CCOc1ccc2ncnc(Nc3ccc(NC(=O)C=C)cc3)c2c1`, the growth was -75.7% (active).
`CCn1cc(C(=O)O)c(=O)c2cc(F)c(N3CCN(CC(=O)Nc4ccc(S(=O)(=O)Nc5nccc(C)n5)cc4)C(C)C3)c(F)c21` (configuration not stated) was tested, and the growth was 105% (inactive).
